Test results as given in article PMC8384837, “Expanding the binding specificity for RNA recognition by a PUF domain”.

How the values were obtained:
Test in all cases: yeast three-hybrid, YBZ-1, SC-Leu-His + 0.5 mM 3-AT, 4 days
Details in all cases: tags: N-Gal4 AD-HA kept; label: inside an RPR1-promoter hybrid RNA with tandem MS2 sites; ssRNA
PUM1 PUF domain R1-HMR = PUM1 PUF domain R1-HMR (Homo sapiens, UniProt Q14671 828-1176, S863H;R864M;Q867R)
Procedure, shortened: (§1)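 Pumilio-1 PUF domain libraries, randomized at the three base-contacting residues of each repeat, were co-expressed with matching RNA elements from a centromeric plasmid in strain YBZ-1, which carries a LexA–MS2 coat fusion and a HIS3 reporter. Transformants grew for four days on SC-Leu (input) or on SC-Leu-His + 0.5 mM 3-AT (selection), and the repeat regions were PCR-amplified and Illumina-sequenced. The interaction score is the log change in variant frequency from input to selection. That logarithm is base 2, with a pseudocount of 1 where a variant was absent.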

PUM1 PUF domain R8-KYT = PUM1 PUF domain R8-KYT (Homo sapiens, UniProt Q14671 828-1176, N1122K;Q1126T)
Procedure, shortened: as §1

PUM1 PUF domain R5-RSC = PUM1 PUF domain R5-RSC (Homo sapiens, UniProt Q14671 828-1176, C1007R;R1008S;Q1011C)
Procedure, shortened: as §1

PUM1 PUF domain R5-SER = PUM1 PUF domain R5-SER (Homo sapiens, UniProt Q14671 828-1176, C1007S;R1008E;Q1011R)
Procedure, shortened: as §1

PUM1 PUF domain R8-KRN = PUM1 PUF domain R8-KRN (Homo sapiens, UniProt Q14671 828-1176, N1122K;Y1123R;Q1126N)
Procedure, shortened: as §1

PUM1 PUF domain R5-PGY = PUM1 PUF domain R5-PGY (Homo sapiens, UniProt Q14671 828-1176, C1007P;R1008G;Q1011Y)
Procedure, shortened: as §1

PUM1 PUF domain R3-AKE = PUM1 PUF domain R3-AKE (Homo sapiens, UniProt Q14671 828-1176, C935A;R936K;Q939E)
Procedure, shortened: as §1

PUM1 PUF domain R4-TNQ = PUM1 PUF domain R4-TNQ (Homo sapiens, UniProt Q14671 828-1176, N971T;H972N)
Procedure, shortened: as §1

PUM1 PUF domain R5-DFT = PUM1 PUF domain R5-DFT (Homo sapiens, UniProt Q14671 828-1176, C1007D;R1008F;Q1011T)
Procedure, shortened: as §1

PUM1 PUF domain R5-SVS = PUM1 PUF domain R5-SVS (Homo sapiens, UniProt Q14671 828-1176, C1007S;R1008V;Q1011S)
Procedure, shortened: as §1

## GGCUAGAACUAGUGGAUCCCCCGGCGCCCGGCGGCUCGAGCCCGGGUAAGUGUAAAUCGUCUGCAUGCCGCCGGGCGCCAUGCCUGCAGGUCGACUCUAGAAAACAUG
PUM1 PUF domain R1-HMR
  binding signal: 3.35 log2 enrichment (interaction score)

## GGCUAGAACUAGUGGAUCCCCCGGCGCCCGGCGGCUCGAGCCCGGGUAAGCGUAAAUAGUCUGCAUGCCGCCGGGCGCCAUGCCUGCAGGUCGACUCUAGAAAACAUG
PUM1 PUF domain R8-KYT
  binding signal: 2.81 log2 enrichment (interaction score)

## GGCUAGAACUAGUGGAUCCCCCGGCGCCCGGCGGCUCGAGCCCGGGUAAGUGUUAAUAGUCUGCAUGCCGCCGGGCGCCAUGCCUGCAGGUCGACUCUAGAAAACAUG
PUM1 PUF domain R5-RSC
  binding signal: 3.18 log2 enrichment (interaction score)

## GGCUAGAACUAGUGGAUCCCCCGGCGCCCGGCGGCUCGAGCCCGGGUAAGUGUCAAUAGUCUGCAUGCCGCCGGGCGCCAUGCCUGCAGGUCGACUCUAGAAAACAUG
PUM1 PUF domain R5-SER
  binding signal: 3.79 log2 enrichment (interaction score)
PUM1 PUF domain R5-RSC
  binding signal: 3.02 log2 enrichment (interaction score)

## GGCUAGAACUAGUGGAUCCCCCGGCGCCCGGCGGCUCGAGCCCGGGUAAGUGUAAAUAGUCUGCAUGCCGCCGGGCGCCAUGCCUGCAGGUCGACUCUAGAAAACAUG
PUM1 PUF domain R8-KYT
  binding signal: 2.68 log2 enrichment (interaction score)
PUM1 PUF domain R8-KRN
  binding signal: 2.98 log2 enrichment (interaction score)
PUM1 PUF domain R5-PGY
  binding signal: 4.47 log2 enrichment (interaction score)

## GGCUAGAACUAGUGGAUCCCCCGGCGCCCGGCGGCUCGAGCCCGGGUAAGUGUAAGUAGUCUGCAUGCCGCCGGGCGCCAUGCCUGCAGGUCGACUCUAGAAAACAUG
PUM1 PUF domain R3-AKE
  binding signal: 2.98 log2 enrichment (interaction score)

## GGCUAGAACUAGUGGAUCCCCCGGCGCCCGGCGGCUCGAGCCCGGGUAAGUGUAUAUAGUCUGCAUGCCGCCGGGCGCCAUGCCUGCAGGUCGACUCUAGAAAACAUG
PUM1 PUF domain R4-TNQ
  binding signal: 4.92 log2 enrichment (interaction score)

## GGCUAGAACUAGUGGAUCCCCCGGCGCCCGGCGGCUCGAGCCCGGGUAAGUGUGAAUAGUCUGCAUGCCGCCGGGCGCCAUGCCUGCAGGUCGACUCUAGAAAACAUG
PUM1 PUF domain R5-DFT
  binding signal: 3.29 log2 enrichment (interaction score)
PUM1 PUF domain R5-SVS
  binding signal: 3.48 log2 enrichment (interaction score)
